Compounds with a hit are over-represented: about 11% of the library has one in this group of screens.
3T3 cytotox: kills NIH 3T3 cells | NIH 3T3 viability, CellTiter-Glo ATP luminescence, 48-72 h | Potency, µM (series often up to 96.7 µM), actives largely listed as inhibitors | 94,000 compounds, 4.3% hits; note: nearly all actives have a fitted effect of over 55% in size
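Luminescent ATP readout (CellTiter-Glo, 10 min RT) after 48 or 72 hr compound exposure of NIH 3T3 cells seeded at 400 cells/well in 1536-well format; quantitative HTS.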
Luciferase inh: blocks purified firefly luciferase enzyme activity; P08659; purified P. pyralis luciferase, luminescence, biochemical; Potency, µM (titrated, usually from 115 µM), actives largely listed as inhibitors; 76,000 compounds, 2.5% hits; AID 1347043; note: nearly all actives have a fitted effect of over 65% in size
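Purified P. pyralis luciferase (10nM final) in 50mM Tris acetate pH 7.5, 10mM Mg acetate, 0.01% Tween-20, 0.05% BSA with 10uM D-luciferin and 10uM ATP. Compounds titrated qHTS. Luminescence imaged on CCD.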
HEK cytotox: cytotoxic compounds in HEK 293 cells; 94,000 compounds, 6.6% hits; HEK 293 viability, ATP luminescence (CellTiter-Glo), 48-72 h; AID 1345083; Potency, µM (highest dose often 115 µM), usual class: inhibitors; note: nearly all actives have a fitted effect of over 60% in size
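Cytotoxicity was scored by loss of ATP-coupled luminescence (CellTiter-Glo) in HEK 293 cells. Compound treatment ran 48 or 72 hr at 37 degree Celsius, 5% CO2, 95% humidity.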
hNpr1 antagonist: human Npr1 receptor antagonism. P16066. HEK293 hNpr1 GloSensor cGMP, ANP-stimulated luminescence. Potency, µM (titrated, usually from 46.3 µM), hits mostly inhibitors. 76,000 compounds, 1.6% hits; calls by dose curve; note: nearly all actives have a fitted effect of over 60% in size
Target sequence (P16066 whole entry, looked up): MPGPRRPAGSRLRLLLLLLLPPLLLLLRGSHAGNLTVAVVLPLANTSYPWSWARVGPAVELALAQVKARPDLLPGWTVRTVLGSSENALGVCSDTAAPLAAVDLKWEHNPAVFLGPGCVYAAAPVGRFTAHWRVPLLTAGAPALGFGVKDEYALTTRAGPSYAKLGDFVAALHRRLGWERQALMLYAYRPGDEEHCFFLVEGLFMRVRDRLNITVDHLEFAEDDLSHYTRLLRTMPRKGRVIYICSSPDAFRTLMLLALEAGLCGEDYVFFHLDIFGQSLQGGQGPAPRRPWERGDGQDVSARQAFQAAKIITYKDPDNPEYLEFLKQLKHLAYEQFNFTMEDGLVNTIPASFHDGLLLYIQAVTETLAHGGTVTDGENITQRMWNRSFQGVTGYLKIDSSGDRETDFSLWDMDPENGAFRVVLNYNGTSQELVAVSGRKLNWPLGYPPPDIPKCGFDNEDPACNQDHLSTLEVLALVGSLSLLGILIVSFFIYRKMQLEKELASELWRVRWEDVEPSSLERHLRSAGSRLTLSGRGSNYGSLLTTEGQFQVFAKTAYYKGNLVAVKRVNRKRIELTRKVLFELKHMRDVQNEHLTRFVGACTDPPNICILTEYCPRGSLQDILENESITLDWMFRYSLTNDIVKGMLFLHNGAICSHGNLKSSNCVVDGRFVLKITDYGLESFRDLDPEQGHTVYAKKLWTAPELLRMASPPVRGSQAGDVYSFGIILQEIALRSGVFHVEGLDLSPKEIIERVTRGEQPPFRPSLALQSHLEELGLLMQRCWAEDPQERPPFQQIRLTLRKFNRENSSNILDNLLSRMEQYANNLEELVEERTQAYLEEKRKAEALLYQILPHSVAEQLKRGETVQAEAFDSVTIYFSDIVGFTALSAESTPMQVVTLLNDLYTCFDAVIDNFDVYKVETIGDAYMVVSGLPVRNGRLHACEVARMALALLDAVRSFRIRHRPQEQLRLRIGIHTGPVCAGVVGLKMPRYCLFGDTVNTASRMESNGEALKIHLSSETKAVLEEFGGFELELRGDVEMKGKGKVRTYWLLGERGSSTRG
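Compound pre-incubated 30 min at room temperature on GloSensor-loaded HEK293 cells stably carrying hNpr1 and the pGS-40F cGMP biosensor. Stimulation uses hNppA at 0.1 nM final; luminescence is taken at baseline and 20 min post-agonist.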
Large screens that a line does not name were inactive; ! = a repeat was not active. Unless noted, calls come from the whole dose curve; as a rule, active = well fitted curve in the direction sought with a large enough effect; inconclusive = small, poorly fitted or top-dose-only effect, or another doubt; inactive = no such curve, though single readings can be large; an effect the other way counts as inactive or inconclusive.

C=CCN(C(=O)CC1COc2ccc(C(=O)N(C)C)cc2N1C)C(C)C (stereo not drawn)	none
O=C(NCc1cccs1)c1ccc2nccn2c1	Luciferase inh 40µM
CCc1nc2c(c(-c3ccc(O)cc3)n1)CN(C(=O)c1ccc(F)cc1)CC2	none (no result: Luciferase inh, hNpr1 antagonist)
COc1ccc(Cc2nc3nccc(-c4ccco4)n3n2)cc1	HEK cytotox inconclusive
Cc1ncccc1C(=O)N1C[C@@H](Oc2cccnc2)C[C@H]1C(=O)N1CCCC1	none
COc1cc(-c2ccnc3nc(Cc4ccc(F)cc4)nn23)cc(OC)c1OC	3T3 cytotox inconclusive, HEK cytotox 32µM
Cc1nn(CCC#N)c(C)c1[C@@H]1C=C[C@@H](NCc2ccc(F)cc2)C1	none
COc1cc(-c2ccnc3nc(Cc4cc(F)cc(F)c4)nn23)cc(OC)c1OC	3T3 cytotox inconclusive, HEK cytotox inconclusive
CCCc1cc(CNC(=O)c2ccc(N(C)C)nc2)on1	none
Cc1ccc(-c2nnc(C3CN(C(=O)C4CCCCC4)CC34CCOCC4)o2)cc1 (stereo not drawn)	none
Cc1nn(-c2ccc(C(C)(C)C)cc2)c(C)c1[C@@H]1C=C[C@@H](NCc2ccco2)C1	3T3 cytotox inconclusive, Luciferase inh 50.1µM, HEK cytotox 11.2µM
COc1ccc(-c2cc(N3CCCC(NC(=O)c4ccc5cc[nH]c5c4)C3)n[nH]2)cc1 (stereo not drawn)	3T3 cytotox inconclusive, Luciferase inh 11.2µM, HEK cytotox inconclusive, hNpr1 antagonist inconclusive
CCc1noc(-c2cccn3c(CNC(=O)c4cccc(C)c4)nnc23)n1	none
O=C1COc2ccc(Nc3cccc(F)c3)nc2CN1CCOc1ccccc1	3T3 cytotox 89µM, HEK cytotox 89µM, hNpr1 antagonist inconclusive
COCCOC(=O)C1=C(C)N=C2SC=C(CC(=O)NCc3cccc(F)c3)N2C1c1ccccc1 (stereo not drawn)	HEK cytotox inconclusive
Cn1cccc1CN1CCCC2(CN[S+](=O)([O-])c3ccccc3N2)C1 (stereo not drawn)	HEK cytotox inconclusive
COc1ccc(NC(=O)Nc2ccc(C)n(CC(=O)Nc3ccc(C)c(C)c3)c2=O)cc1	Luciferase inh 0.708µM, HEK cytotox inconclusive
CCn1cc(C(=O)N2CCCC(C(=O)Nc3cccc(-c4cc5ccccc5[nH]4)c3)C2)cn1 (stereo not drawn)	3T3 cytotox inconclusive, Luciferase inh inconclusive, HEK cytotox 39.8µM
COc1ccc(C(=O)N[C@@H]2CCC[C@@H]2C(=O)NCc2ccccc2C)cc1	none
COc1ccc(F)cc1Nc1cnc2ccc(N(C)C)nn12	3T3 cytotox inconclusive, HEK cytotox 100µM
COc1ccccc1Cn1c(-c2ccc(Cl)cc2)nc(C)c(CCO)c1=O	3T3 cytotox inconclusive, HEK cytotox 32µM
Cc1cc(C)n(CCCNC(=O)c2cc(COc3ccc4sc(C)nc4c3)on2)n1	none
O=C(NC1CCCC1)NC1CCN(Cc2cccc(-c3ccc(F)cc3F)c2)CC1	3T3 cytotox inconclusive, HEK cytotox 35µM! (no result: Luciferase inh, hNpr1 antagonist)
Cc1cc(C)cc(C(=O)N2CCC3(CC2)N=C(c2ccc(Cl)cc2)NO3)c1	none
CCOC(=O)C1=C(C)N=C2SC=C(CC(=O)N3CCC(C)CC3)N2C1c1cccc(OC)c1 (stereo not drawn)	3T3 cytotox inconclusive, HEK cytotox inconclusive
O=C(Nc1ccccc1)N[C@H]1CO[C@H]2[C@@H]1OC[C@@H]2n1cc(CC2CCCCC2)nn1	3T3 cytotox inconclusive
Cc1ccc(C(=O)NC2CCCN(c3cc(-c4ccc(Cl)cc4)[nH]n3)C2)cn1 (stereo not drawn)	3T3 cytotox inconclusive, Luciferase inh inconclusive, HEK cytotox 28.2µM
Cc1noc(-c2cn(C3CCN(C(=O)Cc4ccc(Cl)cc4)CC3)nn2)n1	none
Cc1cccc(N2CCN(C(=O)CCc3conc3-c3ccccc3)CC2)c1C	3T3 cytotox inconclusive, HEK cytotox 45µM
Cc1cc(C(=O)N2CCCC(C(=O)Nc3cccc(-c4cc5ccccc5[nH]4)c3)C2)nn1C (stereo not drawn)	3T3 cytotox inconclusive, Luciferase inh inconclusive, HEK cytotox 31.6µM
CCCN(C)c1nccnc1OC1CCN(C(=O)c2ccc(OC)nc2OC)C1 (stereo not drawn)	Luciferase inh 22.4µM, HEK cytotox inconclusive
O=C1NCc2ccccc2CC12CCN(Cc1cccc(F)c1)C2 (stereo not drawn)	HEK cytotox inconclusive (no result: Luciferase inh, hNpr1 antagonist)
Cc1nn(-c2ccc(C(C)C)cc2)c(C)c1[C@@H]1C=C[C@@H](NC(=O)NCc2ccccc2)C1	3T3 cytotox 25.1µM, Luciferase inh inconclusive, HEK cytotox 25.1µM, hNpr1 antagonist 7.08µM
CCc1ccc(NC(=O)Cn2c(-c3ccccc3)nc(C)c(CCO)c2=O)cc1	3T3 cytotox 39.8µM, HEK cytotox 39.8µM
COc1ccc(-c2cc(CC3(NCc4ccccc4O)COC3)no2)cc1	3T3 cytotox inconclusive, HEK cytotox 100µM
O[C@@H]1C[C@@H](c2nc(-c3ccccc3)no2)N(Cc2cccc(OC(F)(F)F)c2)C1	3T3 cytotox inconclusive, Luciferase inh 71µM, HEK cytotox inconclusive
O=C(C1CCOCC1)N1CCCC(CCc2ccccc2C(F)(F)F)C1 (stereo not drawn)	3T3 cytotox inconclusive, HEK cytotox inconclusive
COc1ccccc1-c1nc2nccc(-c3cc4ccccc4o3)n2n1	3T3 cytotox inconclusive, HEK cytotox 89µM
CNc1ccc(-c2noc([C@@H]3CCCN3Cc3cnc4ccccc4c3)n2)cn1	3T3 cytotox inconclusive, HEK cytotox inconclusive
COc1ccc(C(=O)NC2CCN(c3cc(C(F)(F)F)ncn3)CC2)cc1OC	3T3 cytotox inconclusive
CCCn1ncc(CN2CCC(Cc3cccc(C(F)(F)F)c3)(C(=O)OCC)CC2)c1C	3T3 cytotox inconclusive, HEK cytotox inconclusive, hNpr1 antagonist inconclusive
CC(C)CCN1CCOc2cc(C(=O)Nc3nccs3)ccc2C1	3T3 cytotox inconclusive, Luciferase inh inconclusive, HEK cytotox 100µM
O=C(Cc1ccccc1)Nc1ccc([C@@H](O)[C@H]2COCC(=O)N2Cc2ccc(C(F)(F)F)cc2)cc1	3T3 cytotox 79µM, HEK cytotox inconclusive
Cc1nn(-c2ccccc2)c2c1C(C)N(CC1CN(Cc3ccc(C(F)(F)F)cc3)C1)C2=O (stereo not drawn)	3T3 cytotox 40µM, HEK cytotox 32µM (no result: Luciferase inh, hNpr1 antagonist)
COc1cncc(NC(=O)C2=NO[C@@H]3CN(Cc4cccs4)C[C@H]23)c1	HEK cytotox inconclusive
CCc1ccc(CNC(=O)C2CCN(C(=O)c3nnn4c3COC(c3ccc(C)cc3)C4)CC2)cc1 (stereo not drawn)	Luciferase inh 39.8µM
CCN1c2cc(C(=O)Nc3ccc(Cl)cc3)ccc2C(=O)N2CCCC21 (stereo not drawn)	none
Cc1noc(C)c1S(=O)(=O)N1CCc2nc3cc(-c4ccccc4)[nH]n3c(=O)c2C1	Luciferase inh inconclusive
C[C@H](NC(=O)C[C@@H]1c2nc(NC(=O)c3ccc(F)cc3)sc2C[C@@H]2[C@](C)(CO)[C@H](O)CC[C@]21C)c1ccccc1	3T3 cytotox inconclusive, HEK cytotox 32µM
Cc1ccc2c(c1)C(C[C@H]1CN(C(=O)C3CCCC3)CC[C@H]1CC(=O)O)=NCC2	none
CC(=O)N1CCC2(CC1)CN(C(=O)Cc1ccc(Cl)cc1)CCO2	none (no result: Luciferase inh, hNpr1 antagonist)
Cc1nc(-c2ccc(Cl)cc2)n(Cc2ccc(F)cc2)c(=O)c1CCO	3T3 cytotox inconclusive, HEK cytotox 20µM
CCOC(=O)c1ccc(NC(=O)N2Cc3[nH]cnc3C[C@H]2c2nc(C(C)C)no2)cc1	3T3 cytotox 100µM, HEK cytotox inconclusive
Cc1cccc(-c2noc([C@@H]3C[C@@H](O)CN3Cc3ccccn3)n2)c1	Luciferase inh 50µM, HEK cytotox inconclusive
COc1ccc(-c2noc(-c3nc(-c4cc(OC)c(OC)c(OC)c4)no3)n2)cc1	none
